Assay [1] is described as follows: Viability qHTS for spleen associated tyrosine kinase inhibitor (SYKi) naive MV4-11 cells (AID 1963823). Further: nearly all actives have a fitted effect of over 40% in size. In a few lines:
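Cells: MV4-11, SYK inhibitor naive, 500 per well. Treatment: library compounds, 72 hr, 37 C, 5% CO2. Read-out: CellTiter-Glo luminescence after 10 min RT.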
For orientation: qHTS replaces the single test concentration by a dilution series.

A short description of assay [2]: Viability qHTS for spleen associated tyrosine kinase inhibitor (SYKi) drug resistant MV4-11 cells (AID 1963824). Further: nearly all actives have a fitted effect of over 35% in size. In a few lines: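 SYK inhibitor-resistant MV4-11 AML cells, 500 per well, added to predispensed compounds and incubated 72 hr at 37 C, 5% CO2. Viability measured by CellTiter-Glo luminescence after 10 min at room temperature.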

Records with an inconclusive call do not appear. Activity calls are given as the source filed them. The call rests on the fitted dose curve; in most records, active means well fitted cell-killing curve with a large enough effect; inconclusive means small, poorly fitted or top-dose-only effect, or effect the other way; inactive means no such curve, though single readings can be large or run the other way.
Potency means the concentration at half of the fitted maximal effect.

For the compound `CN1CCN(C(=O)c2ccc3cc(CCNc4ncnc5ccc(C#N)cc45)ccc3c2)CC1`, the Potency was 0.92 µM (active) in assay [1] and 0.461 µM (active) in assay [2].

With `O=C(CCc1nnc2n(Cc3ccc(Cl)cc3)c(=O)c3ccccc3n12)NCCC1=CCCCC1`, the Potency result in assay [1] and in assay [2] was “inactive” throughout.

Consider `OC[C@@]1(O)CO[C@@H](OC[C@H]2O[C@@H](Oc3ccccc3)[C@H](O)[C@@H](O)[C@@H]2O)[C@@H]1O`, for which the Potency result in assay [1] and in assay [2] was “inactive” in each case.

On to `C[C@@H]1CC[C@]2(C(=O)O)CC[C@]3(C(=O)O)C(=CCC4[C@@]5(C)CC[C@H](O[C@@H]6O[C@@H](C)[C@H](O[C@@H]7O[C@H](CO)[C@@H](O)[C@H](O)[C@H]7O)[C@@H](O)[C@H]6O)C(C)(C)C5CC[C@]43C)C2[C@H]1C` (stereo partly drawn), for which the Potency result in assay [1] and in assay [2] was “inactive” throughout.

As for `CN(CCCN1c2ccccc2CCc2ccccc21)CC(=O)c1ccc(Cl)cc1`, the Potency is 23.7 µM (active) in assay [1] and 13.3 µM (active) in assay [2].

For the compound `COC12CC3C(C(C)C1=CC(=O)O2)C(O)C(OC(C)=O)C1C(C)(C)C(OC(C)=O)CCC31C` (stereo not drawn), the Potency result in assay [1] and in assay [2] was “inactive” throughout.

In the case of `COc1cc(/C=C/C(=O)OC(C)(C)C(OC2OC(CO)C(O)C(O)C2O)C(=O)OCc2ccc(OC3OC(CO)C(O)C(O)C3O)cc2)ccc1O` (stereo not drawn), the Potency entry in assay [1] and in assay [2] was “inactive” in each case.

With `O=C1NC(c2cccc([N+](=O)[O-])c2)=CCN1c1ccccc1O`, the Potency result in assay [1] and in assay [2] was “inactive” each time.

In the case of `CC/C(=C(\c1ccc(O)cc1)c1ccc(OCCNC)cc1)c1ccccc1`, the Potency entry in assay [1] and in assay [2] was “inactive” throughout.

On to `CC(C)COC(=O)c1ccc(N)cc1`, for which the Potency entry in assay [1] and in assay [2] was “inactive” each time.

As for `COc1cc(C(=O)NC2CCN(C)CC2)c(F)cc1Nc1ncc2c(n1)N(C1CCCC1)CC(F)(F)C(=O)N2C`, the Potency is 0.0206 µM (active) in assay [1] and 0.0092 µM (active) in assay [2].

`C/C(=C/CO)CC[C@@H]1[C@@]2(C)CCC[C@](C)(C(=O)O)C2CC[C@@]1(C)O` (stereo partly drawn): the Potency entry in assay [1] and in assay [2] was “inactive” throughout.

Take `COc1cc(O)cc(C)c1C(=O)OC1C(CO)OC(OC2C(O)C(O)C(O)C(O)C2O)C(O)C1O` (stereo not drawn): the Potency result in assay [1] and in assay [2] was “inactive” each time.

As to `CN(C)c1nc2c(Br)c(Br)c(Br)c(Br)c2[nH]1`, the Potency is 11.6 µM (active) in assay [1] and 8.2 µM (active) in assay [2].

With `C[C@H](O)[C@H](O)[C@H]1CNc2nc(N)[nH]c(=O)c2N1`, the Potency result in assay [1] and in assay [2] was “inactive” in each case.

`CC/C=C\CC1C(CC(=O)O)CCC1OC1OC(CO)C(O)C(O)C1O` (stereo not drawn): the Potency result in assay [1] and in assay [2] was “inactive” each time.

As to `O=C(Nc1ccccc1-c1cn2c(CN3CCNCC3)csc2n1)c1ccc2ccccc2n1`, the Potency in assay [1] is 10.3 µM (active); in assay [2] it was 20.6 µM (active).

Turning to `COc1cc2c(cc1OC)CN(C(=O)/C=C/c1c(-c3ccccc3)n(C)c3ncccc13)CC2`, the Potency in assay [1] is 2.59 µM (active); in assay [2] it was 3.66 µM (active).

As to `Nc1n[nH]c(N)c1N=Nc1ccc(O)cc1`, the Potency in assay [1] was 9.2 µM (active); in assay [2], 6.51 µM (active).

Consider `CN(C)CCCOc1ccc(-c2ccc3ncc4c(c3c2)n(C2CCOCC2)c(=O)n4C)cn1`, for which the results for the Potency in assay [1] and in assay [2] were 1.15 µM (active) and 2.04 µM (active), respectively.

In the case of `CC1(C)CC[C@]2(C(=O)O[C@@H]3O[C@H](CO)[C@@H](O)[C@H](O)[C@H]3O)CC[C@]3(C)C(=CCC4[C@@]5(C)C[C@@H](O)[C@H](O)[C@@](C)(CO)C5CC[C@]43C)C2C1` (stereo partly drawn), the Potency entry in assay [1] and in assay [2] was “inactive” each time.

For the compound `CCOC(=O)c1cnn(-c2ccc(NC(=O)C(Cl)=C(Cl)Cl)cc2)c1C(F)(F)F`, the Potency in assay [1] is 0.58 µM (active); in assay [2], 0.366 µM (active).

On to `C=C1C(=O)O[C@@H]2[C@H]1[C@H](O)C[C@]1(C)[C@@H](O)CC=C(C)[C@@H]21`, for which the Potency in assay [1] was 9.2 µM (active); in assay [2], 4.11 µM (active).

On to `CC1CCC23COC(=O)C2=CC(O)CC3C1(C)CCc1ccoc1` (stereo not drawn), for which the Potency entry in assay [1] and in assay [2] was “inactive” throughout.

For the origin of these results see PubChem BioAssay (NCATS).
